Data as given in the supplement of paper PMC12636033.
± gives the standard deviation of the averaged measurements. Over roughly 33,000 sequences, “E-score (rank enrichment, -0.5 to 0.5)” has its median near -0.0028; the highest 2% begin near 0.23. What follows is part of a selection rich in the highest values, with near analogues and random picks from the rest.

tested on: 2Sb-muMax20 (muMax20 with two 1,3-bis(methyl)benzene Cys staples, A13C/A17C and Q88C/A92C, C-terminal Lys); assay: PBM 8-mer E-score (E-score (rank enrichment, -0.5 to 0.5)); higher = stronger preferential binding
Procedure: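 Protein binding microarray (universal PBM chip covering all 10-mers in fixed probe flanks) with chemically synthesized human Max(13-93) bHLH-LZ analogs (not full-length Max) bearing noncanonical residues (hArg, Tha, Aib, Nle at 65) and aromatic Cys staples. Read-out per 8-mer (and its reverse complement): E-score (rank-based enrichment, -0.5 to 0.5) and Z-score of median probe intensity.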

| Sequence | PBM 8-mer E-score |
| --- | --- |
| CAGGTAGG | 0.0772 ± 0.037 |
| ATATAACG | 0.288 ± 0.0086 |
| AAAGGTAG | 0.176 ± 0.01 |
| GTTAACTA | 0.207 ± 0.1 |
| TACCGAGA | -0.0899 ± 0.043 |
| TAACGTGA | -0.0146 ± 0.035 |
| TACAAATA | 0.166 ± 0.013 |
| CTAACAAA | 0.144 ± 0.04 |
| ATAGGGGA | 0.18 ± 0.0034 |
| CGACGTGA | 0.0209 ± 0.0095 |
| AACAAGAT | 0.136 ± 0.05 |
| ATGAAATA | 0.169 ± 0.024 |
| ACGGGGTG | 0.118 ± 0.023 |
| GACACATA | 0.0252 ± 0.086 |
| TATATAAA | 0.177 ± 0.052 |
| AGTAGCAC | 0.0432 ± 0.033 |
| TACTGGAA | 0.187 ± 0.013 |
| ATGGCGCG | 0.0718 ± 0.02 |
| CATTCGTC | -0.00288 ± 0.012 |
| ACTGTTTC | 0.0301 ± 0.064 |
| TAGTTCGA | 0.117 ± 0.065 |
| CTATATTA | 0.153 ± 0.015 |
| CACGTGCA | 0.417 ± 0.026 |
| ACCCCAAG | 0.271 ± 0.016 |
| CGTAATAG | 0.168 ± 0.063 |

| Sequence | PBM 8-mer E-score |
| --- | --- |
| GCGAACCA | -0.037 ± 0.021 |
| ACCGCTAT | -0.0561 ± 0.049 |
| AATATTAC | 0.26 ± 0.0093 |
| AAGTATGT | 0.0914 ± 0.0063 |
| GCCCTTGA | -0.0328 ± 0.041 |
| CCGCCCCG | 0.287 ± 0.1 |
| CCGCTGTA | -0.00727 ± 0.018 |
| CTGGGGGC | -0.289 ± 0.044 |
| AATTAAGC | 0.121 ± 0.063 |
| CGGACTAG | -0.0898 ± 0.0032 |
| TGGGGTAA | 0.266 ± 0.033 |
| CCTATGAG | -0.157 ± 0.032 |
| ATGCGAGC | 0.00876 ± 0.045 |
| GGATATTA | 0.128 ± 0.11 |
| GCCGCCAC | -0.229 ± 0.042 |
| ACATATCG | 0.0421 ± 0.053 |
| TAGCCCCA | 0.35 ± 0.014 |
| CTTTATCC | 0.0138 ± 0.00086 |
| CACCCCTC | 0.278 ± 0.026 |
| CCCGACAC | -0.0833 ± 0.071 |
| AGTTAGAA | 0.0284 ± 0.083 |
| GTATAAAA | 0.247 ± 0.042 |
| CCCCGGCG | -0.233 ± 0.056 |
| CAGTTCAG | 0.0182 ± 0.11 |
| AAGTATAT | 0.136 ± 0.0036 |

| Sequence | PBM 8-mer E-score |
| --- | --- |
| AACAAGCT | 0.0609 ± 0.024 |
| ATGAAAAC | 0.0577 ± 0.019 |
| GTCCCCGA | 0.0628 ± 0.032 |
| ATATCATA | 0.239 ± 0.055 |
| CATATATG | 0.305 ± 0.007 |
| CCAACGAC | -0.133 ± 0.023 |
| CGTTAACC | 0.0325 ± 0.077 |
| GAGTGCCA | -0.0641 ± 0.028 |
| GAAAGCTC | -0.175 ± 0.051 |
| AGCCCACC | -0.043 ± 0.018 |
| AAACTAGA | 0.08188 ± 0.00023 |
| ATCCCCTA | 0.2799 ± 0.00079 |
| GGACCAGA | -0.2186 ± 0.0017 |
| ACATTCTC | -0.0346 ± 0.019 |
| CATTAGTA | 0.0235 ± 0.027 |
| AGTGCATC | -0.00688 ± 0.015 |
| AAGCAACT | 0.00018 ± 0.012 |
| TAAGGCGA | 0.0332 ± 0.024 |
| CATGCAAC | 0.247 ± 0.027 |
| ATGGCGCA | 0.239 ± 0.057 |
| CTCCCACA | 0.119 ± 0.064 |
| TATAAACA | 0.156 ± 0.011 |
| AATCCCCT | 0.2795 ± 0.0021 |
| TCTGTGCA | -0.0114 ± 0.085 |
| CAGACGTA | -0.0519 ± 0.083 |

| Sequence | PBM 8-mer E-score |
| --- | --- |
| CAGACACG | -0.0916 ± 0.036 |
| ACCCATAG | 0.0412 ± 0.039 |
| ATTTGAGA | 0.152 ± 0.034 |
| GAATCTAC | 0.0758 ± 0.0052 |
| ATAACGTG | 0.277 ± 0.022 |
| ATGAATGC | 0.164 ± 0.06 |
| GCATACAA | 0.119 ± 0.0048 |
| CATATTAC | 0.146 ± 0.071 |
| CATATATA | 0.194 ± 0.0063 |
| CAAGAGTC | -0.073 ± 0.074 |
| AAAAGTAC | 0.239 ± 0.074 |
| ATTGTGTC | 0.0993 ± 0.063 |
| AATTGAAA | 0.272 ± 0.014 |
| ACCCATAA | 0.25 ± 0.023 |
| CCGTATAC | 0.0522 ± 0.032 |
| ACGGACAA | 0.0365 ± 0.0016 |
| ACGCCCCA | 0.287 ± 0.062 |
| CACATGTC | -0.0158 ± 0.02 |
| AGCGAGGA | -0.0458 ± 0.014 |
| ATATAACA | 0.126 ± 0.0091 |
| GCGGGAAA | 0.0716 ± 0.025 |
| GCAGGAAA | 0.00101 ± 0.013 |
| ATCAATCG | 0.16 ± 0.067 |
| CCGTGCAA | -0.0691 ± 0.042 |
| ATTCATTA | 0.114 ± 0.012 |

| Sequence | PBM 8-mer E-score |
| --- | --- |
| TACACATA | 0.268 ± 0.019 |
| TCCCATAA | 0.0657 ± 0.052 |
| GAGCAATC | -0.0835 ± 0.0098 |
| ATAAGGAT | 0.277 ± 0.0071 |
| CACGTATA | 0.0602 ± 0.053 |
| GCCCACCA | 0.12 ± 0.024 |
| CCCATAAC | 0.128 ± 0.0013 |
| GGTGGGTA | 0.282 ± 0.063 |
| ATGCCATG | 0.026 ± 0.072 |
| GCTGCACA | -0.179 ± 0.029 |
| CGCTTGTA | 0.123 ± 0.13 |
| CATATGCG | 0.192 ± 0.0076 |
| AGCCCCAA | 0.2458 ± 0.001 |
| CCATACAA | 0.115 ± 0.024 |
| CATCCCGG | -0.179 ± 0.11 |
| TGGTACAA | 0.265 ± 0.021 |
| GATAGGGA | -0.111 ± 0.072 |
| ATTGTCGA | 0.0736 ± 0.034 |
| AAATAGGG | 0.286 ± 0.0043 |
| AACGTGAC | 0.128 ± 0.0036 |
| ATCGCGAG | 0.151 ± 0.049 |
| AAGCGCTA | -0.041 ± 0.0066 |
| CTTGATTA | 0.159 ± 0.039 |
| GAGTTAAC | 0.0742 ± 0.055 |
| GCCTGAGC | -0.218 ± 0.037 |

| Sequence | PBM 8-mer E-score |
| --- | --- |
| AACGAGTG | -0.131 ± 0.02 |
| ACGATAAA | 0.014 ± 0.017 |
| GCCGGTTA | -0.0245 ± 0.051 |
| AGAAACAT | 0.0919 ± 0.038 |
| ATAATCAG | 0.198 ± 0.028 |
| CCTTATTA | 0.28 ± 0.023 |
| AAATTATG | 0.168 ± 0.0019 |
| CCATTTTA | 0.0822 ± 0.0077 |
| AGTCTAAT | 0.0498 ± 0.0033 |
| CATTAGCC | -0.0287 ± 0.08 |
| CCCACGCC | -0.189 ± 0.095 |
| CGATGGTA | -0.0858 ± 0.023 |
| CCGCCCGG | -0.235 ± 0.023 |
| GTATAAAC | 0.186 ± 0.0026 |
| CATACGTA | 0.3021 ± 0.0027 |
| GCTAATTA | 0.235 ± 0.039 |
| CACATTTC | 0.141 ± 0.013 |
| GTAAGGGA | -0.0384 ± 0.016 |
| TAAATTCA | 0.111 ± 0.075 |
| ATGATACC | 0.127 ± 0.024 |
| AAAATCAC | 0.28 ± 0.019 |
| TAGCCCAA | 0.0876 ± 0.027 |
| AATATATC | 0.19 ± 0.013 |
| TCCACAGA | -0.0264 ± 0.053 |
| ATCATAAT | 0.232 ± 0.024 |

| Sequence | PBM 8-mer E-score |
| --- | --- |
| GTAGGGTA | 0.266 ± 0.013 |
| AGTATAAG | 0.272 ± 0.011 |
| CGGATGTA | -0.172 ± 0.005 |
| AGTGGGAA | 0.105 ± 0.12 |
| ATTTTACC | 0.147 ± 0.025 |
| ATAAGGTA | 0.132 ± 0.044 |
| AAAGGGCT | 0.0103 ± 0.021 |
| CCTCCCCA | 0.346 ± 0.046 |
| CATATGGA | 0.0953 ± 0.063 |
| ATATCCCC | 0.339 ± 0.025 |
| ATGGGGCC | -0.148 ± 0.097 |
| AAATAATC | -0.0306 ± 0.048 |
| TGCACTAA | 0.102 ± 0.019 |
| TTATTGAA | 0.3 ± 0.015 |
| GGGGATCA | 0.0797 ± 0.027 |
| ATATTCAA | 0.171 ± 0.023 |
| CGTCCCTC | -0.107 ± 0.023 |
| AAAGCCAG | -0.092 ± 0.033 |
| AATCACGA | -0.0273 ± 0.0012 |
| AAGCGCTT | 0.309 ± 0.011 |
| GTCGCGGA | -0.206 ± 0.07 |
| CCTACGCG | 0.0631 ± 0.019 |
| CATGTTCG | 0.00518 ± 0.06 |
| GGCACACA | -0.16 ± 0.044 |
| GCCCCACC | 0.289 ± 0.051 |
